# Reference: the supplement of paper PMC4022240
# ± gives the standard deviation.
# B1: Unmod H4 variant G G V K R I S G L I Y E E (peptide)
# chain: GGVKRISGLIYEE
# B2: Unmod H4 variant Y E E T R G V L K V F L E (peptide)
# chain: YEETRGVLKVFLE
# B3: Unmod H4 variant T Y T E H A K R K T V T A (peptide)
# chain: TYTEHAKRKTVTA
# B4: Unmod H4 variant I R D A V T Y T E H A K R (peptide)
# chain: IRDAVTYTEHAKR
# B5: Unmod H3 variant A I H A K R V T I M P K D (peptide)
# chain: AIHAKRVTIMPKD
# B6: Unmod H4 variant I Q G I T K P A I R R L A (peptide)
# chain: IQGITKPAIRRLA
# B7: Unmod H4 variant S G R G K G G K G L G K G (peptide)
# chain: SGRGKGGKGLGKG
# B8: Unmod H4 variant G V L K V F L E N V I R D (peptide)
# chain: GVLKVFLENVIRD
# B9: Unmod H4 variant G K G G A K R H R K V L R (peptide)
# chain: GKGGAKRHRKVLR
# B10: Unmod H3 variant R V T I M P K D I Q L A R (peptide)
# chain: RVTIMPKDIQLAR
# B11: Unmod H4 variant F L E N V I R D A V T Y T (peptide)
# chain: FLENVIRDAVTYT
# B12: Unmod H4 variant G G K G L G K G G A K R H (peptide)
# chain: GGKGLGKGGAKRH
# B13: Unmod H4 variant V L R D N I Q G I T K P A (peptide)
# chain: VLRDNIQGITKPA
# B14: Unmod H4 variant K R H R K V L R D N I Q G (peptide)
# chain: KRHRKVLRDNIQG
# B15: Unmod H4 variant I S G L I Y E E T R G V L (peptide)
# chain: ISGLIYEETRGVL
# B16: Unmod H4 variant A K R K T V T A M D V V Y (peptide)
# chain: AKRKTVTAMDVVY
# Biological target: T1, HaloTag-ATRX ADD domain (163-292)
# T1 chain: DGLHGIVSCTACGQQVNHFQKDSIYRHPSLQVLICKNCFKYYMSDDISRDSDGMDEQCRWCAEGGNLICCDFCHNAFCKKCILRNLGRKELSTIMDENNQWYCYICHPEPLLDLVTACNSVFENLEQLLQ
# Assay: peptide microarray binding signal (635 nm), min-max normalized on array (fraction of array maximum); higher = stronger binding
# Conditions: peptide region: Unmod H4 variant; binder concentration: 50 nM
# In short: (§1)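 Binding signal is the mean intensity of triplicate spots, min-max scaled within each library. Histone 13-mer peptide–cellulose conjugates were spotted in triplicate on nitrocellulose with a Cy3 tracer and blocked overnight at 4°C. Probing lasted 1 h at 4°C, either with biotin-labelled HaloTag reader fusions (10 nM to 1 μM) and streptavidin-Alexa Fluor 647 or with rabbit histone antibodies (1:10,000 to 1:2,000) and anti-rabbit Alexa 647. An Axon GenePix 4000B read signal at 635 nm and misprints at 532 nm.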
row,Binder,peptide microarray binding signal
1,B1,0.00323 ± 0.00011
2,B2,0.00188 ± 2.3e-05
3,B3,0.0167 ± 0.0088
4,B4,0.0385 ± 0.0035
5,B6,0.0496 ± 0.0034
6,B7,0.00426 ± 0.00016
7,B8,0.00223 ± 6.3e-05
8,B9,0.00508 ± 0.0001
9,B11,0.0144 ± 0.0008
10,B12,0.00373 ± 6.8e-05
11,B13,0.0154 ± 0.00068
12,B14,0.00636 ± 0.00015
13,B15,0.00266 ± 3.1e-05
14,B16,0.00693 ± 0.00037

# Same assay, conditions: peptide region: Unmod H4 variant; binder concentration: 500 nM
row,Binder,peptide microarray binding signal
1,B1,0.0107 ± 0.006
2,B2,0.00157
3,B3,0.0332 ± 0.0014
4,B4,0.0711 ± 0.01
5,B6,0.0842 ± 0.0024
6,B7,0.009 ± 0.00081
7,B8,0.00281 ± 0.00014
8,B9,0.0113 ± 0.00031
9,B11,0.0404 ± 0.01
10,B12,0.011 ± 0.0003
11,B13,0.0293 ± 0.0022
12,B14,0.0147 ± 0.00085
13,B15,0.00776 ± 0.0036
14,B16,0.0206 ± 0.0015

# Biological target: HaloTag-ING2 PHD (mouse Ing2 200-280)
# Assay: as above
# Conditions: peptide region: Unmod H4 variant; binder concentration: 10 nM
# In short: as §1
row,Binder,peptide microarray binding signal
1,B1,0.00507 ± 0.0008
2,B2,0.00197 ± 3e-05
3,B3,0.00901 ± 0.00035
4,B4,0.0251 ± 0.0019
5,B6,0.0565 ± 0.0092
6,B7,0.00412 ± 0.00013
7,B8,0.00388 ± 0.00015
8,B9,0.00292 ± 0.00011
9,B11,0.00901 ± 0.0012
10,B12,0.0132 ± 0.0071
11,B13,0.0201 ± 0.00092
12,B14,0.00549 ± 9.7e-05
13,B15,0.00233 ± 7.4e-05
14,B16,0.00609 ± 0.00018

# Same assay, conditions: peptide region: Unmod H4 variant; binder concentration: 100 nM
row,Binder,peptide microarray binding signal
1,B1,0.0272 ± 0.027
2,B2,0.001913 ± 1.9e-05
3,B3,0.0293 ± 0.0034
4,B4,0.0444 ± 0.0047
5,B6,0.119 ± 0.019
6,B7,0.0136 ± 0.0012
7,B8,0.00269 ± 6.7e-05
8,B9,0.00836 ± 0.00085
9,B11,0.0294 ± 0.011
10,B12,0.0147 ± 0.00057
11,B13,0.0672 ± 0.0023
12,B14,0.0208 ± 0.0048
13,B15,0.00319 ± 0.00013
14,B16,0.0129 ± 0.0003

# Biological target: anti-H3K4me3 antibody ab8580
# Assay: as above
# Conditions: peptide region: Unmod H4 variant; binder concentration: 1:2,000 dilution
# In short: as §1
row,Binder,peptide microarray binding signal
1,B1,0.000755 ± 7e-05
2,B2,0.00123 ± 0.00021
3,B3,0.00155 ± 0.00011
4,B4,0.00429 ± 0.00052
5,B6,0.0125 ± 0.0012
6,B7,0.000831 ± 3.2e-05
7,B8,0.00174 ± 0.00026
8,B9,0.000472 ± 9.3e-06
9,B11,0.00381 ± 0.00074
10,B12,0.000547 ± 1.1e-05
11,B13,0.0064 ± 0.00045
12,B14,0.000774 ± 7e-06
13,B15,0.00109 ± 5.1e-05
14,B16,0.00104 ± 3.5e-05

# Same assay, conditions: peptide region: Unmod H4 variant; binder concentration: 1:10,000 dilution
row,Binder,peptide microarray binding signal
1,B1,0.00126 ± 5.7e-05
2,B2,0.000742
3,B3,0.0024 ± 0.00014
4,B4,0.00913 ± 0.0018
5,B6,0.0159 ± 0.0013
6,B7,0.00108 ± 1.9e-05
7,B8,0.00097 ± 2e-05
8,B9,0.000856 ± 1.8e-05
9,B11,0.00519 ± 0.00068
10,B12,0.00114 ± 2.3e-05
11,B13,0.0089 ± 0.0011
12,B14,0.00114 ± 1.2e-05
13,B15,0.00114 ± 1.2e-05
14,B16,0.001484 ± 1.4e-05

# Biological target: anti-H3K9me3 antibody ab8898
# Assay: as above
# Conditions: peptide region: Unmod H4 variant; binder concentration: 1:2,000 dilution
# In short: as §1
row,Binder,peptide microarray binding signal
1,B1,0.000664 ± 7.4e-05
2,B2,0.000287 ± 2.9e-06
3,B3,0.00104 ± 3.8e-05
4,B4,0.00497 ± 9e-05
5,B6,0.00663 ± 0.00078
6,B7,0.000438 ± 8.5e-06
7,B8,0.00125 ± 0.00016
8,B9,0.000302 ± 3.1e-06
9,B11,0.00331 ± 0.00056
10,B12,0.0003775 ± 3.7e-06
11,B13,0.00264 ± 0.00015
12,B14,0.000604 ± 4.7e-05
13,B15,0.0004228 ± 4.1e-06
14,B16,0.000604 ± 2e-05

# Same assay, conditions: peptide region: Unmod H4 variant; binder concentration: 1:10,000 dilution
row,Binder,peptide microarray binding signal
1,B1,0.000923 ± 3.4e-05
2,B2,0.000807 ± 2.5e-05
3,B3,0.00202 ± 8.6e-05
4,B4,0.00577 ± 8e-05
5,B6,0.00957 ± 0.00076
6,B7,0.000692 ± 7.3e-06
7,B8,0.00098
8,B9,0.00075 ± 7.9e-06
9,B11,0.0034 ± 0.00025
10,B12,0.00075 ± 7.9e-06
11,B13,0.00323 ± 9.4e-05
12,B14,0.00104 ± 2.8e-05
13,B15,0.000807 ± 1.5e-05
14,B16,0.00104 ± 1.1e-05

# Biological target: T1, HaloTag-ATRX ADD domain (163-292)
# Assay: as above
# Conditions: peptide region: Unmod H3 variant; binder concentration: 50 nM
# In short: as §1
row,Binder,peptide microarray binding signal
1,B5,0.00414 ± 0.00014
2,B10,0.00552 ± 9e-05

# Same assay, conditions: peptide region: Unmod H3 variant; binder concentration: 500 nM
row,Binder,peptide microarray binding signal
1,B5,0.0132 ± 0.00021
2,B10,0.0187 ± 0.001

# Biological target: HaloTag-ING2 PHD (mouse Ing2 200-280)
# Assay: as above
# Conditions: peptide region: Unmod H3 variant; binder concentration: 10 nM
# In short: as §1
row,Binder,peptide microarray binding signal
1,B5,0.00507 ± 0.00019
2,B10,0.0177 ± 0.00085

# Same assay, conditions: peptide region: Unmod H3 variant; binder concentration: 100 nM
row,Binder,peptide microarray binding signal
1,B5,0.0196 ± 0.0021
2,B10,0.0422 ± 0.0028

# Biological target: anti-H3K4me3 antibody ab8580
# Assay: as above
# Conditions: peptide region: Unmod H3 variant; binder concentration: 1:2,000 dilution
# In short: as §1
row,Binder,peptide microarray binding signal
1,B5,0.000849 ± 2.3e-05
2,B10,0.00585 ± 0.00079

# Same assay, conditions: peptide region: Unmod H3 variant; binder concentration: 1:10,000 dilution
row,Binder,peptide microarray binding signal
1,B5,0.00211
2,B10,0.00782 ± 0.00068

# Biological target: anti-H3K9me3 antibody ab8898
# Assay: as above
# Conditions: peptide region: Unmod H3 variant; binder concentration: 1:2,000 dilution
# In short: as §1
row,Binder,peptide microarray binding signal
1,B5,0.000513 ± 1.3e-05
2,B10,0.00403 ± 0.00079

# Same assay, conditions: peptide region: Unmod H3 variant; binder concentration: 1:10,000 dilution
row,Binder,peptide microarray binding signal
1,B5,0.000692 ± 7.3e-06
2,B10,0.00375 ± 0.00014
